# Test results reported in the supplement of paper PMC4206461.
# Tested on: Pseudomonas aeruginosa PA14 dppA1-A5 penta mutant + pBBR5.DppA1 (PA14_58350)
# Assay: respiration area under curve with compound as sole nitrogen source, 24 h (OmniLog AUC (arbitrary units)); higher = more respiration / better utilisation as nitrogen source, active = 2000 or more
# Conditions: plate: PM8
# Protocol: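 Biolog Phenotype MicroArray plates PM6-PM8: each di/tripeptide is the sole nitrogen source. Tetrazolium reduction was read in the OmniLog for 24 h at 37°C and summarised as area under the respiration curve (arbitrary units). Values below 2000 count as no respiration. Strain is the SBP penta mutant complemented with DppA1 on a plasmid under its native promoter. Lys/His/Cys peptides are excluded.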
row,SMILES,respiration area under curve
1,N[C@@H](Cc1ccc(O)cc1)C(=O)NCC(=O)NCC(=O)O,9440 (active)
